Experimental findings from PubChem BioAssay AID642 (Vanderbilt High Throughput Screening Facility, 2007) are described below.

The whole screen tested about 2,200 compounds, of which about 2,000 (91%) were called active. So high a share suggests a set chosen from earlier hits. The list is a sample of the results. A number with no mark means an inactive call.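 How the source made its calls: active means luminescence in either of two replicates above the same-plate mean plus 3 SD of the low-dose dopamine control; inactive means the rest.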

The target in the experiment is D(1A) dopamine receptor (Homo sapiens) (UniProt P21728). The experiment in a line: potentiation of dopamine EC30 D1 response – cell-based, HEK293 D1, CRE-luciferase, duplicate, confirmation (AID 642). The note with it: at 10 µM, stronger effect = higher value.
Sequence of D(1A) dopamine receptor (Homo sapiens) (P21728 whole entry, looked up): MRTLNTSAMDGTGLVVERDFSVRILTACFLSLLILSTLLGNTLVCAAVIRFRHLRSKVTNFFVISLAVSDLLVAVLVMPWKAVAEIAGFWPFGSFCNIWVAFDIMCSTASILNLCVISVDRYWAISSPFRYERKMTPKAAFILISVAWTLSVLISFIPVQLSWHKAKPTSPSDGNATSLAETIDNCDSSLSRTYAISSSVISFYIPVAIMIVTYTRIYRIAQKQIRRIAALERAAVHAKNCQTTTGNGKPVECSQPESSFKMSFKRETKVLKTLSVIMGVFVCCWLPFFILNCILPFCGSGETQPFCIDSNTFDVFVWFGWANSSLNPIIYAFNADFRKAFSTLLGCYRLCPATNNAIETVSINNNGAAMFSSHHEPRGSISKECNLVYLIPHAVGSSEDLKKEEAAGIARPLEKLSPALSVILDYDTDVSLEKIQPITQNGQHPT
With `COc1ccc(Nc2oc(-c3ccccc3Cl)nc2C#N)cc1`, the luminescence was 15100 (active). The value for `Cc1nn(-c2ccccc2)c2c1C(=O)NC(=O)C(C)(C)C2` was 17700 (active); that for `C#CCNc1nc(C(C)C)nc2c1nnn2Cc1ccccc1F` was 11700 (active); that for `Cn1c(/C(C#N)=C2/CCCCCN2)nc2ccccc21` was 15000 (active). The value for `CC(=O)c1ccc(Oc2cc(C)nc(-n3nc(C)cc3C)n2)cc1` was 17900 (active); that for `CCCCNc1nc2ccccc2nc1NS(=O)(=O)c1cccs1` was 15900 (active).

With `CCn1c(=N)c(S(=O)(=O)c2ccc(F)cc2)cc2c(=O)n3ccccc3nc21`, the luminescence is 18300 (active). For `CCCc1nc(-c2ccccc2O)n(-c2ccccc2)n1` the value was 14800 (active); for `c1ccc(-c2nnc3n2NC(c2ccc4c(c2)OCO4)S3)cc1` (configuration not stated), 13600 (active); for `CCOC(=O)c1c(NC(=O)CSc2nnc(Cc3csc(N)n3)n2C)sc(C)c1C`, 9070 (active). For `c1ccc(COc2nsnc2N2CCOCC2)cc1` the value was 9440 (active). For `CC(C)c1cc(C(=O)O)on1` the value was 5510. Regarding `Cc1cc(C)c2c(n1)nn1c(-n3ccnc3)cc(C)nc21`, the luminescence is 11600 (active). The value for `N#CCSc1nc2ccccc2c(=O)n1-c1ccccc1` was 19300 (active). For `COc1ncnc2c1N=C1CC(C)(C)CC(N)=C1S2` the value was 8600 (active); for `N#Cc1nc(Cc2ccccc2)oc1NCCc1ccccc1`, 8810 (active); for `COc1ccc(S(=O)(=O)Nc2ccc(S(=O)(=O)N3CCCCC3)cc2)cc1OC`, 13000 (active). `Nc1ccc(S(=O)(=O)NC(=O)c2ccccc2)cc1`: the luminescence is 5620. For `Cc1ccc(S(=O)(=O)c2c(N)n(C)c3nc4ccccc4nc23)cc1`, the luminescence is 11800 (active). For the compound `CCOc1ccc(Cn2c(SCCCCC#N)nc3c2c(=O)n(C)c(=O)n3C)cc1OCC`, the luminescence is 14200 (active). In the case of `CC1(C)Cc2ccccc2-c2nc(CN3CCOCC3)[nH]c(=O)c21`, the luminescence is 19300 (active). Consider `CCCS(=O)(=O)N1CCC(C(=O)NCCc2ccc(OC)c(OC)c2)CC1`, for which the luminescence is 7140.

As for `CN(C)c1nc(N)nc(CSc2nnnn2-c2cccc3ccccc23)n1`, the luminescence was 7470 (active). The value for `CCOc1ccc2c(c1)cc(CN(C(=O)CC)C1CCCCC1)c1nnnn12` was 16400 (active). Regarding `CCOc1ccc(Nc2oc(Cc3ccccc3)nc2C#N)cc1`, the luminescence is 10900 (active). Consider `COc1ncnc2sc3c(c12)CCCC3`, for which the luminescence was 9980 (active). For the compound `N#CCCN1CCN(S(=O)(=O)c2ccc(S(=O)(=O)NC3CCCCC3)cc2)CC1`, the luminescence was 5770 (active).

`CCNc1nc(NCC)nc(N(C)n2cnnc2)n1`: the luminescence is 15800 (active). For `CCOC(=O)c1cc(C)sc1NC(=O)C1CCC1` the value was 19700 (active); for `O=C(c1ccco1)N1CCN=C1SCc1cccc(Cl)c1`, 9520 (active); for `CCc1ccc2oc(=O)cc(CN3CCCCC3C)c2c1` (configuration not stated), 10700 (active).

As to `COc1ccc(-c2nnco2)cc1OC`, the luminescence is 10800 (active). For `COc1ccc(CCNC(=O)CCn2c(=O)oc3ccccc32)cc1OC` the value was 12500 (active). In the case of `COc1ccc(CCNC(=O)c2cc3sccc3n2C)cc1OC`, the luminescence was 7950.

Consider `c1ccc2c(NCC3CCCO3)nc(-c3ccncc3)nc2c1` (configuration not stated), for which the luminescence was 9880 (active). With `COc1ccc(NC(=O)C2CCCN(S(=O)(=O)c3cccc4cccnc34)C2)cc1OC` (configuration not stated), the luminescence was 13800 (active). Regarding `COc1ccc(-c2nn3c(-c4ccccc4)nnc3s2)cc1OC`, the luminescence was 22300 (active). Regarding `COC(=O)Nc1ncc(CN2C(=O)c3ccccc3C2=O)s1`, the luminescence is 9780 (active).

In the case of `COC(=O)C(C)C1Sc2ccccc2NC1=O` (configuration not stated), the luminescence is 11200 (active). Consider `CCSc1ncnc2c(C#N)c3n(c12)CCCCC3`, for which the luminescence is 18600 (active).

Regarding `CCc1cc(=O)oc2cc(OCC(=O)N3CCCc4ccccc43)ccc12`, the luminescence is 14000 (active). For `CCn1ncc(C2=NOC(C(=O)Nc3ccccc3C(=O)OC)C2)c1C` (configuration not stated) the value was 14000 (active); for `COc1cc(-c2nn3c(-c4cccc(C)c4)nnc3s2)cc(OC)c1OC`, 12800 (active); for `O=S(=O)(c1cccs1)N1CCc2ccccc2C1`, 12600 (active).

Regarding `CC(C)n1c(C(O)c2ccccc2)nc2ccccc21` (configuration not stated), the luminescence is 6650 (active). On to `CCOc1ccccc1C1CC(c2ccccc2)Nc2nc(N)nn21` (configuration not stated), for which the luminescence is 10100 (active).

On to `COc1ccc(-c2cc(C(F)(F)F)nc(S(C)(=O)=O)n2)cc1OC`, for which the luminescence is 10100 (active). For `N#Cc1nc(N)nc(N(c2ccccc2)c2ccccc2)n1` the value was 13100 (active); for `O=C(NCc1ccccn1)c1ccc2nc(-c3ccco3)c(-c3ccco3)nc2c1`, 10400 (active); for `COc1ccc(S(=O)(=O)N(C)CC(=O)Nc2ccc3c(c2)OCCO3)cc1OC`, 7550 (active).

With `CCOC(=O)/C=c1\s/c(=C\c2ccccc2OC)c(=O)n1CC(=O)N1CCOCC1`, the luminescence is 15600 (active). For `COc1ccc(-c2n[nH]c(C)c2-c2ccc(OC)c(OC)c2)c(O)c1` the value was 7480 (active); for `C/C(=C\C(=O)c1ccccc1)Nc1cccc(O)c1`, 3550 (active). Regarding `CCOc1cc(C(=O)N2CCc3cc(OC)c(OC)cc3C2)ccc1OC(F)F`, the luminescence was 24600 (active).

On to `CCCn1c(=O)c2[nH]c(C3CCCC3)nc2n(CCC)c1=O`, for which the luminescence is 22800 (active). The value for `COc1ccc(Nc2cc(C)nc(-n3nc(C)cc3C)n2)cc1` was 13700 (active); that for `Cn1c(=O)c2cn(-c3cccc4ccccc34)cc2n(C)c1=O` was 8890 (active). For `O=c1cc(-c2ccccc2)nc(N2CCCCC2)[nH]1` the value was 12700 (active); for `Cc1ccc(C2CC(c3cccc(Br)c3)n3nc(N)nc3N2)cc1` (configuration not stated), 10800 (active); for `C=CCSc1nc2c(c(=O)[nH]1)C(C(C)C)C(C#N)=C(N)O2` (configuration not stated), 18500 (active). For `COc1ccc(CCNc2ncnc3nc[nH]c23)cc1OC` the value was 14700 (active). For `FC(F)(F)c1cc(-c2ccco2)nc(N2CCOCC2)n1`, the luminescence was 24200 (active). For `CC(=O)OC(C)C[N+](C)(C)C` (configuration not stated) the value was 6620 (active); for `COc1ccc(-n2c(Cc3cccn3C)nnc2SCC(=O)Nc2cc(C)cc(C)c2)cc1`, 4890.

As to `CN1CCN(CC(O)COCc2ccc3c(c2)OCO3)CC1` (configuration not stated), the luminescence was 6270 (active). The value for `COC(=O)c1ccccc1NC(=O)C1CCN(S(=O)(=O)c2cc(OC)ccc2OC)CC1` was 13600 (active). For `CCOc1ccc2[nH]c(=O)c(C(c3nnnn3CCOC)N3CCOCC3)cc2c1` (configuration not stated) the value was 5420.

For the compound `CC1CCN(c2oc(-c3ccccc3F)nc2C#N)CC1`, the luminescence is 8980 (active). The value for `CCCc1nc(N)nc2c1C(=O)CC(C)(C)C2` was 24100 (active); that for `Oc1ccc(-c2csc(Nc3cccnc3)n2)cc1` was 10600 (active).

With `CCC(=O)NC(=Nc1nc2ccccc2s1)NC(=O)CC`, the luminescence is 18700 (active). For `CCCCSc1nc2c(c(=O)n1CC)SC(C)C2` (configuration not stated) the value was 8100 (active); for `CCn1cc(C(=O)NCC2COc3ccccc3O2)c2cc(OC)c(OC)cc2c1=O` (configuration not stated), 9310 (active); for `CCOc1cccc(-n2nnnc2-c2ccc(OC)cc2)c1`, 10400 (active). Turning to `COc1ccc(-c2nnn(Cc3nc(N)nc(N4CCCCC4)n3)n2)cc1`, the luminescence is 12600 (active). As for `CCSc1nc(C)nc2c1oc1ccccc12`, the luminescence was 15900 (active). The value for `CCCCc1c(O)nc2n(c1=O)CCS2` was 4500; that for `C=CCn1cnc2scc(-c3ccccc3)c2c1=O` was 16400 (active). For `COc1ccc(-c2nnc(SCC(=O)NC3CCCCC3)o2)cc1OC` the value was 12200 (active). For `C/C(Cl)=C\Cn1c(Nc2cccc(C)c2)nc2c1c(=O)n(C)c(=O)n2C` the value was 12000 (active). In the case of `COc1cc(NC(=O)N2CCOCC2)cc(OC)c1`, the luminescence is 7060. Take `CCn1nc(C(=O)OCC(=O)N2c3ccccc3CC2C)c2ccccc2c1=O` (configuration not stated): the luminescence was 13900 (active).

On to `O=C(CSc1nnc2scc(-c3ccc(F)cc3)n12)NCc1ccco1`, for which the luminescence is 11300 (active). For `CCOC(=O)c1cc2n(c1C)-c1ccccc1C2=O` the value was 9350 (active); for `Cn1c(=O)c2[nH]c(NCC3CCCO3)nc2n(-c2ccccc2)c1=O` (configuration not stated), 8480 (active); for `COc1nc(NCc2ccc(Cl)cc2)nc(OC)n1`, 13700 (active). On to `COC(=O)C1=C(C)NC2=C(C(=O)c3ccccc32)C1c1ccc(-c2ccc(C(=O)O)cc2)o1` (configuration not stated), for which the luminescence is 12100 (active).

For `CCOc1cc(-c2noc(CCC(=O)N3CCOCC3)n2)ccc1OC`, the luminescence is 10500 (active). For `CCCn1c(=NC(C)=O)c(C(=O)OCC)cc2c(=O)n3ccccc3nc21`, the luminescence is 9880 (active). For `CC1Oc2ccccc2N(Cc2cccnc2)C1=O` (configuration not stated) the value was 10900 (active); for `O/N=C(\c1ccc2c(c1)OCCO2)C1CCCCC1`, 10600 (active); for `CCCSc1nc2c(c(=O)[nH]c(=O)n2C)n1CCc1ccccc1`, 24800 (active). For `CC1CCN(c2nc3c(c(=O)[nH]c(=O)n3C)n2CCCc2ccccc2)CC1` the value was 14000 (active); for `CC(=O)Nc1cccc(Oc2cc(C#N)c(C#N)cc2N2CCOCC2)c1`, 18800 (active); for `Cc1ccc(-c2nn(-c3ccccc3)cc2CN(Cc2ccccc2)C(=O)CCC(=O)O)o1`, 9380 (active).

`COC(=O)[C@H](C(C)C)n1c(C)c(C(C)=O)c(C(C)=O)c1C`: the luminescence was 7760. The value for `CCCN1Cc2cccc(C(=O)NCc3ccccc3)c2C1=O` was 12000 (active). Take `Cc1ccc(C2CC(c3cccc(C)c3)n3nc(N)nc3N2)cc1` (configuration not stated): the luminescence is 8720 (active). The value for `CCOc1ccc(-c2nnn(CC(=O)N3CCN(c4ccc(OC)cc4)CC3)n2)cc1OCC` was 9620 (active); that for `Cc1cc(C(F)(F)F)nn1-c1nc(-c2ccco2)cc(C(F)(F)F)n1` was 8160 (active).

With `COc1ccc(CCN(C)C(=O)C2CCCN(Cc3ccc(OC)c(OC)c3)C2)cc1OC` (configuration not stated), the luminescence is 7890 (active).

In the case of `N#Cc1c(N)sc2c1CCN(C(=O)OCc1ccccc1)C2`, the luminescence is 11700 (active). The value for `c1coc(-c2nc3nc4ccccc4n3nc2-c2ccco2)c1` was 14000 (active); that for `O=C(NCc1ccco1)c1cnn2c(C(F)(F)F)cc(-c3ccco3)nc12` was 8660 (active). As for `CC(C)C1C2=C(CC(C)(C)CC2=O)ON1c1ccccc1` (configuration not stated), the luminescence is 12900 (active).

Consider `O=C(C1CCC1)N1CCc2cc(S(=O)(=O)NCc3cccnc3)ccc21`, for which the luminescence is 13000 (active). Consider `CCOC(=O)c1c(NC(=O)CSc2nnc(CN3CCOCC3)n2C)sc2c1CCCC2`, for which the luminescence is 11600 (active).
